Experiment [1] has as its target Glucocorticoid receptor (Homo sapiens) (UniProt P04150). The experiment in a line: qHTS assay for small molecule agonists of glucocorticoid receptor signaling (AID 588532; active means well fitted curve in the direction sought with a large enough effect in the signal ratio, with a control signal flat; the % refers to the signal ratio;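 further: 100% = dexamethasone at 0.1 µM and 0% = DMSO only wells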). The settings on record: HeLa MMTV-bla, beta-lactamase ratio, agonist, 18 h; activation: stronger effect = higher value, percent of dexamethasone control, DMSO zero. In short, it runs like this: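 Titration series, up to 92 uM, applied to GRE-bla HeLa cells for 18 h at 37 C. Detection by CCF4 FRET substrate after 2 h at RT.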
Background: Quantitative high-throughput screening tests each substance at several concentrations.

Experiment [2] deals with Peroxisome proliferator-activated receptor delta (Homo sapiens) (UniProt Q03181). The experiment in a line: qHTS assay for small molecule agonists of peroxisome proliferator-activated receptor delta signaling (AID 588534).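 Further: 0% = DMSO basal wells and 100% = positive control agonist at 10 µM.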 The gist of the method: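 Cells carrying a PPAR-delta beta-lactamase reporter were treated with compounds for 18 h at 37 °C in agonist mode. CCF4 fluorescence was read after 2 h; EC50 and efficacy from Hill fits.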
Chain of Peroxisome proliferator-activated receptor delta (Homo sapiens) (Q03181 whole entry, looked up): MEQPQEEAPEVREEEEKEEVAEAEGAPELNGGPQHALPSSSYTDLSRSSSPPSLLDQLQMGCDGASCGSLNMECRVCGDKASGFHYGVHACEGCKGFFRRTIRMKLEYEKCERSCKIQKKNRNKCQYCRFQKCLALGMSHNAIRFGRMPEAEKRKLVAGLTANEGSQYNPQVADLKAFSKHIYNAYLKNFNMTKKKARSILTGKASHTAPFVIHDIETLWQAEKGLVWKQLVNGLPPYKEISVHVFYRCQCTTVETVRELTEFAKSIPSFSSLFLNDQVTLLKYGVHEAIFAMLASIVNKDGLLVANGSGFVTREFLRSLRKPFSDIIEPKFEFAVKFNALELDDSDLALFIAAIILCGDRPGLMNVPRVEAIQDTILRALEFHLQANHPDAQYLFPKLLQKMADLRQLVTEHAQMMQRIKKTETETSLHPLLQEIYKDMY

Experiment [3] in a line: qHTS assay for small molecule antagonists of peroxisome proliferator-activated receptor delta signaling (AID 588535).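 Further: cells co-treated with a PPAR-delta agonist as stimulator during compound exposure.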 To be noted: HEK293T PPARd-UAS-bla, beta-lactamase FRET ratio, 18 h; 460 nm channel. In short, it runs like this:
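Reporter: UAS-bla under PPAR-delta response element, HEK293T host. Medium: 2% charcoal/dextran FBS. Dosing: titration, 18 hrs, 37 C. Detection: CCF4, 2 hrs RT, 405 ex/460 and 530 em.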

In experiment [4] the target is Peroxisome proliferator-activated receptor gamma (Homo sapiens) (UniProt P37231). The experiment in a line: qHTS assay for small molecule agonists of peroxisome proliferator-activated receptor gamma signaling (AID 588536; active means well fitted curve in the direction sought with a large enough effect in the signal ratio, with a control signal flat, not every such curve was filed as active; the % refers to the signal ratio;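 further: 0% = DMSO basal wells and 100% = rosiglitazone at 2 µM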). The gist of the method: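 HEK293 UAS-bla reporter line, 1% charcoal/dextran FBS; titration, 16 h, 37 C; CCF4 loading 2 h RT; fluorescence 460/530 nm. Normalized to rosiglitazone 2 uM = 100%, DMSO = 0%.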
Chain of Peroxisome proliferator-activated receptor gamma (Homo sapiens) (P37231 whole entry, looked up): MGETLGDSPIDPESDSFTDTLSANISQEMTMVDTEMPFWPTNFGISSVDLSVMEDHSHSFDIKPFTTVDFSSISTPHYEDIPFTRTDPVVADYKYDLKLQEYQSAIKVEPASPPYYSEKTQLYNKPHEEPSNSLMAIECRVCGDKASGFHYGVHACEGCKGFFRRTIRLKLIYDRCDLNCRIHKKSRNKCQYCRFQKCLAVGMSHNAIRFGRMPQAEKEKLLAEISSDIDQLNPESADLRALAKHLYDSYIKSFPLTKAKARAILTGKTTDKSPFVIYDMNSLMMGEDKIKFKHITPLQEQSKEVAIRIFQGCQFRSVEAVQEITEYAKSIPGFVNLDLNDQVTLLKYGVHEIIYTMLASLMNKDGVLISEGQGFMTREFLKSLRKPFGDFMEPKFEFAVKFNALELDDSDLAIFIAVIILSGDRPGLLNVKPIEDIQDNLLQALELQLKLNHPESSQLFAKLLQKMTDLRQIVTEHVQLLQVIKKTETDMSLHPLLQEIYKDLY

Experiment [5] has the same target. The experiment in a line: qHTS assay for small molecule antagonists of peroxisome proliferator-activated receptor gamma signaling (AID 588537; active means well fitted inhibition curve with a large enough effect in the signal ratio, with a control signal flat, not every such curve was filed as active; the % refers to the signal ratio;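 further: reporter cells co-stimulated with 50 nM rosiglitazone agonist during compound treatment; % of control where 0% means no effect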). In short, it runs like this:
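We seeded GeneBLAzer HEK293 reporter cells at 3000 per well, allowed 6-6.5 h attachment at 37 C, then co-treated with test compound titrations and 50 nM rosiglitazone overnight (16 h). Inhibition was quantified from 460/530 nm emission ratios.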

In experiment [6] the target is Vitamin D3 receptor (Homo sapiens) (UniProt P11473). The experiment in a line: qHTS assay for small molecule antagonists of vitamin D receptor signaling (AID 588541).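 Further: receptor activated by calcitriol during compound treatment; series mostly up to about 77 µM; on the % scale 0 is the no-effect control and ±100 the full control effect.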 In short, it runs like this:
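VDR-UAS-bla HEK293T cells (2000/well, 2% charcoal-stripped FBS) were treated with titrated compounds plus 1-alpha,25-dihydroxyvitamin D3 (50 nM or 3 nM final) for 16 h at 37 C. CCF4 beta-lactamase fluorescence was read; Hill fits gave IC50.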

Experiment [7] shares this target. The experiment in a line: qHTS assay for small molecule agonists of vitamin D receptor signaling (AID 588543).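 Further: 0% = DMSO basal and 100% = reference agonist control.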 In short, it runs like this:
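Measured: β-lactamase reporter activity (CCF4, 405 nm excitation, 460/530 nm emission) in HEK293T VDR-UAS-bla cells after 16 h compound exposure at 37 °C. Normalization against 50 nM 1α,25-dihydroxyvitamin D3 and DMSO; Hill-fit EC50.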

Experiment [8] deals with Retinoic acid receptor RXR-alpha (Homo sapiens) (UniProt P19793). The experiment in a line: qHTS assay for small molecule agonists of retinoid X receptor alpha signaling (AID 588544).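 Further: 0% = DMSO basal wells and 100% = reference agonist.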
Chain of Retinoic acid receptor RXR-alpha (Homo sapiens) (P19793 whole entry, looked up): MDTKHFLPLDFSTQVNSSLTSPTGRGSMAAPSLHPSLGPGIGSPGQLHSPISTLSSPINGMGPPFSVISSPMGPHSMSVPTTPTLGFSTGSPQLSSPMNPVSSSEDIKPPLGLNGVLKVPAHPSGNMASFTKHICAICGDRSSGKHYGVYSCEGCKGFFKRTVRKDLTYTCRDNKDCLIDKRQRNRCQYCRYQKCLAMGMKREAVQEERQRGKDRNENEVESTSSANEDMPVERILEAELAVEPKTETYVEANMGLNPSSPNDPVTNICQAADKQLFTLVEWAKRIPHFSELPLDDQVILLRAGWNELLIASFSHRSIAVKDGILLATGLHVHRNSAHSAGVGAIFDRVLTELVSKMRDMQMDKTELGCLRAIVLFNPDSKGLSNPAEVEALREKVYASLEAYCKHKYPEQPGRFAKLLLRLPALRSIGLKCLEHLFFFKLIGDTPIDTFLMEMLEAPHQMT
The nature of experiment [9]: qHTS assay for small molecule antagonists of retinoid X receptor alpha signaling (AID 588546; active means well fitted inhibition curve with a large enough effect in the signal ratio, with a control signal flat, not every such curve was filed as active; the % refers to the signal ratio;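 further: cells stimulated with 9-cis-retinoic acid as agonist; on the % scale 0 is the no-effect control and ±100 the full control effect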). The settings on record: HEK293T RXRa-UAS-bla, beta-lactamase ratio, antagonist mode; measured here: W530 green channel, cytotoxicity proxy. The gist of the method:
(§1)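 Beta-lactamase reporter inhibition, read as CCF4 fluorescence ratio (ex 405, em 460/530 nm) after 2 h at RT. HEK293T UAS-bla cells, 2500/well, were stimulated with 9-cis-RA at 500 or 100 nM final alongside test compound for 18 h at 37 C.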

Experiment [10] addresses Retinoic acid receptor RXR-alpha (Homo sapiens) (UniProt P19793). The experiment is described as above. The settings on record: HEK293T RXRa-UAS-bla, beta-lactamase ratio, antagonist mode. In short, it runs like this:
as §1

The target of experiment [11] is Thyroid hormone receptor beta (Homo sapiens) (UniProt P10828). The experiment in a line: qHTS assay for small molecule antagonists of thyroid hormone receptor beta signaling (AID 588547; active means well fitted inhibition curve with a large enough effect in the signal ratio, with a control signal flat, not every such curve was filed as active; the % refers to the signal ratio;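 further: cells stimulated with 0.4 nM T3 agonist during compound exposure; series mostly up to about 77 µM; on the % scale 0 is the no-effect control and ±100 the full control effect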). To be noted: TR-UAS-bla HEK293, beta-lactamase ratio, antagonist mode, 18 h. In short, it runs like this:
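TR-UAS-bla GripTite HEK293 cells in 2% charcoal/dextran FBS medium were preincubated 4 h at 37 C, given compound (0.59 nM to 92 uM) plus 0.4 nM T3 (final) for 18 h, then CCF4 for 2 h at RT; Hill fit gave IC50.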

The nature of experiment [12]: qHTS assay for small molecule activators of the p53 signaling pathway (AID 651743; active means well fitted activation curve with a large enough effect in the signal ratio, not every such curve was filed as active; the % refers to the signal ratio; further: series mostly up to about 92 µM; % of control where 0% means no effect). To be noted: HCT-116 p53RE-bla, beta-lactamase FRET ratio, 16 h; activation: stronger effect = higher value. In short, it runs like this:
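Cell-based beta-lactamase reporter (p53 response elements, HCT-116 background). After a 5-hour preincubation, cells received compound for 16 hours at 37 C; substrate development ran 2 hours at room temperature.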

The nature of experiment [13]: qHTS assay for environmental chemicals that activate the Aryl hydrocarbon Receptor (AhR) signaling pathway (AID 651777; active means well fitted curve in the direction sought with a large enough effect; an effect the other way counts as inactive or inconclusive; further: % of control where 0% means no effect; nearly all actives have a fitted effect of over 15% in size). To be noted: 1A2-DRE human hepatoma cells, luciferase, 24 h; activation: stronger effect = higher value. The gist of the method: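 Human hepatoma 1A2-DRE cells, stably carrying a dioxin response element and CYP1A2 promoter driving luciferase, were exposed to compounds for 24 hr at 37 C and 5% CO2. Luciferase signal was then read after 30 min One-Glo at room temperature.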

Experiment [14] addresses Peroxisome proliferator-activated receptor alpha (Homo sapiens) (UniProt Q07869). The experiment in a line: qHTS assay for small molecule agonists of the peroxisome proliferator-activated receptor alpha (PPARalpha) signaling pathway (AID 651778; active means well fitted curve in the direction sought with a large enough effect; an effect the other way counts as inactive or inconclusive; further: % of control where 0% means no effect). To be noted: PathHunter PPARalpha complementation, chemiluminescence, 6 h; max response: stronger effect = higher value. In short, it runs like this:
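Cells plated at 2,000/well and held overnight at 37 C, 5% CO2, then compound added by pin tool for 6 hr; after PathHunter detection reagent and 60 min at room temperature, chemiluminescence from enzyme complementation was read.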

The nature of experiment [15]: qHTS assay for small molecule agonists of the antioxidant response element (ARE) signaling pathway measured by Nrf2-dependant transcriptional activity (AID 720636; active means well fitted curve in the direction sought with a large enough effect in the repeat runs; an effect the other way counts as inactive or inconclusive; further: % of control where 0% means no effect). The gist of the method:
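ARE-luc HepG2 cells carrying an Nrf2-responsive luciferase reporter were plated in medium with 1% dialyzed FBS, left 6 hr at 37 C to attach, then exposed to compound for 16 hr. Luciferase luminescence was read after ONE-Glo addition.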

Experiment [16] is described as follows: qHTS assay for small molecule agonists of the antioxidant response element (ARE) signaling pathway measured by Nrf2-dependant transcriptional activity - cell viability counter screen (AID 720653; active means well fitted curve in the direction sought with a large enough effect in the repeat runs; an effect the other way counts as inactive or inconclusive; further: on the % scale 0 is the no-effect control and ±100 the full control effect). The settings on record: ARE-bla HepG2 viability, CellTiter-Glo ATP luminescence, 16 h; max response: stronger effect = lower value. The gist of the method: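 ARE-bla HepG2 cells (2,000/well) rested 5 hrs at 37C/5% CO2, then exposed to compounds in DMSO for 16 hrs. Viability was read in the same wells as intracellular ATP by luminescence, 30 min at room temperature after reagent addition.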

Experiment [17] can be described thus: qHTS assay for cell viability of HEK293 cells (AID 743288; active means well fitted curve in the direction sought with a large enough effect; an effect the other way counts as inactive or inconclusive; further: on the % scale 0 is the no-effect control and ±100 the full control effect; nearly all actives have a fitted effect of over 50% in size). To be noted: ATP luminescence (CellTiter-Glo), 18 h; max response: stronger effect = lower value. The gist of the method: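 Luminescent ATP quantitation served as the viability read-out. Cells (parental HEK293, 2,000/well) received compounds after at least 5 h at 37 C and were exposed for 18 h before a 30 min room-temperature reagent step.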

A short description of experiment [18]: qHTS assay for cell viability of the p53RE-bla HCT-116 cell line (AID 743292; active means well fitted curve in the direction sought with a large enough effect; an effect the other way counts as inactive or inconclusive; further: on the % scale 0 is the no-effect control and ±100 the full control effect; nearly all actives have a fitted effect of over 55% in size). In short, it runs like this: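 CellSensor p53RE-bla HCT-116 cells, 4,000/well, preincubated 5 h at 37 C, then exposed to compounds in DMSO for 16 h at 37 C. Viability read as CellTiter-Glo luminescence (intracellular ATP) after 30 min at room temperature.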
The target of experiment [19] is Nuclear receptor subfamily 1 group I member 2 (Rattus norvegicus) (UniProt Q9R1A7). The experiment in a line: qHTS assay for small molecule activators of the rat pregnane X receptor (rPXR) signaling pathway (AID 651751; call rule not given here; further: 0% is about no effect). To be noted: rPXR reporter cells, luciferase (One-Glo), 24 h.
Chain of Nuclear receptor subfamily 1 group I member 2 (Rattus norvegicus) (Q9R1A7 whole entry, looked up): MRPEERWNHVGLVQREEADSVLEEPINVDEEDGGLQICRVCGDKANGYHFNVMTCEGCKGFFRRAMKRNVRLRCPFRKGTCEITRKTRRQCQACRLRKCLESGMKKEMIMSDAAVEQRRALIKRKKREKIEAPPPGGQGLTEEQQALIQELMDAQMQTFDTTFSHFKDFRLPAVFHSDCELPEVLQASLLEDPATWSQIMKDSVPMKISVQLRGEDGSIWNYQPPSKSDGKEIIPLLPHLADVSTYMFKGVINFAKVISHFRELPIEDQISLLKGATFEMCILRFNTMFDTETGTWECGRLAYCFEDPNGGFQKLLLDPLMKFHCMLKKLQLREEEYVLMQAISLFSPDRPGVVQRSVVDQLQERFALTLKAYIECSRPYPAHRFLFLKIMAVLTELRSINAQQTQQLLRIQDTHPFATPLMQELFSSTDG
For experiment [20], the target named is Thyroid hormone receptor beta (Homo sapiens) (UniProt P10828). The experiment in a line: qHTS assay for small molecule agonists of thyroid hormone receptor beta signaling (AID 588545).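 Further: 0% = DMSO only and 100% = 10 nM T3.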 In short, it runs like this:
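TR-UAS-bla GripTite HEK 293 cells (2500/well, medium with 2% charcoal/dextran FBS) were treated in agonist mode for 18 h at 37 C, titrated. Beta-lactamase was read by CCF4 ratio after 2 h; normalized to 10 nM T3 (100%) and DMSO, Hill-fitted for EC50 and efficacy.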

SMILES strings stand for the structures. Values joined by “and” are separate entries in the source; they are usually repeats but may differ in a detail not shown here. Equal values may be shown once. Results filed as inconclusive are left out. Active and inactive are the calls of the source. Unless noted, the call rests on the fitted dose curve.

Chain of Glucocorticoid receptor (Homo sapiens) (P04150 whole entry, looked up): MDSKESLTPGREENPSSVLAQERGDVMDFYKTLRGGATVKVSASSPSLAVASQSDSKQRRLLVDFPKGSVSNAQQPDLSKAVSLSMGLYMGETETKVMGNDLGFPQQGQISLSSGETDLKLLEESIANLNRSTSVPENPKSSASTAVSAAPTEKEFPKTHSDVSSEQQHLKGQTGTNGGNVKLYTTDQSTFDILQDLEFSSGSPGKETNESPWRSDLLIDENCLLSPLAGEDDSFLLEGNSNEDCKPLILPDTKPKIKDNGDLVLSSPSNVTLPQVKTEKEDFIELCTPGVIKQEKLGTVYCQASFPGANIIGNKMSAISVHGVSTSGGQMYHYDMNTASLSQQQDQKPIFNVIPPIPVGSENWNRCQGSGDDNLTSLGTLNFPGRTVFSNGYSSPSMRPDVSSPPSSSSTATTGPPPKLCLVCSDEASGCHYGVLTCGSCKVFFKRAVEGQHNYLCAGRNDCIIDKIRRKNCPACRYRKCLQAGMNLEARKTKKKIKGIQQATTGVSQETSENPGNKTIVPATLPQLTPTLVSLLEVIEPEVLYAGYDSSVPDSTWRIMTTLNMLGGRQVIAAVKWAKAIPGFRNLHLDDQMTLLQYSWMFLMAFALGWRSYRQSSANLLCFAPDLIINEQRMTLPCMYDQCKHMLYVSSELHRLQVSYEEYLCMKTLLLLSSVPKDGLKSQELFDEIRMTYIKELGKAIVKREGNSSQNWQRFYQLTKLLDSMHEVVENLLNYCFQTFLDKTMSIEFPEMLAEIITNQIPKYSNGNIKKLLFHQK
Chain of Vitamin D3 receptor (Homo sapiens) (P11473 whole entry, looked up): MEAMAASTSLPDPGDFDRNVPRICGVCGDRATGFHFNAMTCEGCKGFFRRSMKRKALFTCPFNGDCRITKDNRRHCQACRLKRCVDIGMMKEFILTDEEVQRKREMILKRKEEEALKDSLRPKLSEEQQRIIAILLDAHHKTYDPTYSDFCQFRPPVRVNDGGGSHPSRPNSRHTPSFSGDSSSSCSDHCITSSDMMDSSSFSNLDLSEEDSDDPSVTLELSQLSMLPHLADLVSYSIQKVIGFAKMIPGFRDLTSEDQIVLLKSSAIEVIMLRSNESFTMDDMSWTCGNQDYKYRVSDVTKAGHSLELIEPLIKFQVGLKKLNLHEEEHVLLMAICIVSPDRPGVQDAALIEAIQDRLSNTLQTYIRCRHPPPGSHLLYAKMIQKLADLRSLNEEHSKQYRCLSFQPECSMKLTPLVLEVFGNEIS
Chain of Thyroid hormone receptor beta (Homo sapiens) (P10828 whole entry, looked up): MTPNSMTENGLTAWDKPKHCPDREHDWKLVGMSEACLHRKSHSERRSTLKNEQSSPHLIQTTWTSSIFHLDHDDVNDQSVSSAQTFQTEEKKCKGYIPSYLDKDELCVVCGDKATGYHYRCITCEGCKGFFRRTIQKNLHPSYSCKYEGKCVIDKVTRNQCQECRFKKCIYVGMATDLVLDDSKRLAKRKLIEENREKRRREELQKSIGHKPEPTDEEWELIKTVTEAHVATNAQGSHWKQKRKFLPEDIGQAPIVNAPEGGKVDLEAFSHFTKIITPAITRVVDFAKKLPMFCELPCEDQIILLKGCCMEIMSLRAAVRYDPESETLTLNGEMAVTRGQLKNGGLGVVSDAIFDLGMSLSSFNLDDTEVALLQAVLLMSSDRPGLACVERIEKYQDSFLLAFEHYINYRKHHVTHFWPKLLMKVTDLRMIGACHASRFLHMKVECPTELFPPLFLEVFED
Chain of Peroxisome proliferator-activated receptor alpha (Homo sapiens) (Q07869 whole entry, looked up): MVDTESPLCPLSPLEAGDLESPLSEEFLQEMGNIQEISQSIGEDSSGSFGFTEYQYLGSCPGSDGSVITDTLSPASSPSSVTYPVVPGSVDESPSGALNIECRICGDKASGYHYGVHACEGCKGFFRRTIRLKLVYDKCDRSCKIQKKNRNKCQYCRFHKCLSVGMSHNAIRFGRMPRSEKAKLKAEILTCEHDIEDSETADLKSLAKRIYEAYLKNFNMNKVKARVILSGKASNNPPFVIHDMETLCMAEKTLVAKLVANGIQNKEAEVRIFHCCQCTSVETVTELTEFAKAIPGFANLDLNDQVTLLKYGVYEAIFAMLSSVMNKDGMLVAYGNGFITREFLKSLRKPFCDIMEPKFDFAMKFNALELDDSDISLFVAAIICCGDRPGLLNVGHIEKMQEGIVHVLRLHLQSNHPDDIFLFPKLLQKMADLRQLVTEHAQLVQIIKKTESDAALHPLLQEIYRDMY

For `COC(=O)c1ccccc1CS(=O)(=O)NC(=O)Nc1nc(OC)cc(OC)n1`, the activation is -0.772% (inactive) in [1], -2.78% (inactive) in [12] and -0.954% (inactive) in [13]. For the same compound, the compound was called inactive in experiment [2] and in experiment [7]. Further, the max response in experiment [3] was -1.25%; in [9], 1.62%; in experiment [10], -11% (inactive); in experiment [14], -0.343% (inactive); in experiment [16] it was -5.06% (inactive); in experiment [17], -8.65% (inactive). The max response in [19] is -0.458% (inactive). Moreover, the Potency entry in experiment [4], in experiment [5], in [6], in experiment [8], in experiment [15] and in experiment [18] was “inactive” in each case. Moreover, the activity change % (negative = inhibition) in experiment [11] was 15.6% (inactive).

Regarding `COc1ccc(O)c(C(C)(C)C)c1`, the activation in experiment [1] was -14% (inactive); in [12], 1.43% (inactive); in experiment [13], 3.77% (inactive). In addition, the Potency result in experiment [4], in experiment [6], in experiment [8], in experiment [20] and in [15] was “inactive” throughout. In addition, the outcome in experiment [7] was inactive. The max response was -10.9% in experiment [9]; 7.69% (inactive) in experiment [10]; 1.63% (inactive) in experiment [14]; 1.24% (inactive) in experiment [16]; -7.51% (inactive) in experiment [17]; 3.52% (inactive) in experiment [19].

Regarding `O=S(=O)(O)C(F)(F)C(F)(F)C(F)(F)C(F)(F)C(F)(F)C(F)(F)F`, the activation in [1] was 2.96% (inactive) and -3.35% (inactive); in experiment [12], -1.95% (inactive) and 1.08% (inactive); in [13] it was 2.71% (inactive) and 0.937% (inactive). The result in experiment [2] and in experiment [7] was inactive. Also, the max response in experiment [3] was -35.3% and 95.7%; in experiment [9], 0.0729%; in experiment [10], -0.502% (inactive); in [14] it was 12% (inactive) and 14.9% (inactive); in [16], 4.85% (inactive) and -13.8% (inactive); in experiment [17] it was -20.2% (inactive) and -14.6% (inactive). Also, in [19], the max response is -2.73% (inactive) and -3.57% (inactive). Further, the Potency result in experiment [4], in experiment [5], in [6], in experiment [8], in experiment [20] and in experiment [15] was “inactive” in each case. For the same compound, in experiment [18], the Potency entry was “inactive”. The activity change % (negative = inhibition) in [11] is 23.1% (inactive).

As for `CCCN(CCC)c1c([N+](=O)[O-])cc(C(F)(F)F)c(N)c1[N+](=O)[O-]`, the outcome in [2] was inactive.

Turning to `COc1ccc(-c2ccccc2)cc1NNC(=O)OC(C)C`, the activation in experiment [1] was -5.42% (inactive); in experiment [12] it was -1.18% (inactive). In addition, the Potency result in [4], in experiment [5], in [6], in experiment [20], in experiment [15] and in [18] was “inactive” throughout. The compound was called inactive in [7]. The max response in [14] was -0.526% (inactive); in [16], -7.29% (inactive); in experiment [17] it was -21.9% (inactive); in experiment [19] it was -11.3% (inactive).

Regarding `Cc1c(COC(=O)C2C(/C=C(\Cl)C(F)(F)F)C2(C)C)cccc1-c1ccccc1` (stereo not given), the call in experiment [2] and in experiment [7] was inactive. For the same compound, the max response in [3] was 11.3%; in experiment [9] it was 1.28%; in experiment [10] it was -11.6% (inactive); in [14], -0.35% (inactive); in experiment [16], -14.6% (inactive); in experiment [17], -17.7% (inactive). For the same compound, the Potency entry in experiment [4], in experiment [5], in [6], in [20] and in experiment [15] was “inactive” throughout. For the same compound, the activation in experiment [12] was 2.17% (inactive); in [13] it was -0.984% (inactive).

Turning to `CC(C)C(=O)OCC(C)(C)C(OC(=O)C(C)C)C(C)C` (stereo not given), the activation is -2.67% (inactive) in [1], -0.206% (inactive) in [12] and 1.77% (inactive) in [13]. Also, the max response in experiment [3] was -3.86%; in experiment [9], -5.68%; in [14], -1.27% (inactive); in experiment [16] it was -12.6% (inactive); in experiment [17], -13% (inactive); in [19], 2.02% (inactive). Besides, the Potency result in [4], in experiment [5], in experiment [6], in experiment [8], in experiment [20] and in experiment [18] was “inactive” in each case. Further, in [7], the compound was classed as inactive. Further, in experiment [11], the activity change % (negative = inhibition) is 4.21% (inactive).

For the origin of these results see PubChem BioAssay (NCATS).
